# High-throughput results: PubChem BioAssay, National Center for Advancing Translational Sciences (NCATS)
# Most compounds without a hit are left out; they make up all but 1.7% or so of the library.
# GLP-1R agonist = activates the human GLP-1 receptor; AID 624172; Potency, µM (highest dose often 45.6 µM), actives largely listed as activators; HEK293 GLP-1R CRE-luciferase, luminescence, 4-6 h; cells express a hypersensitive GLP-1R form; 0.007% of 380,000 active
# Target sequence (P43220 whole entry, looked up): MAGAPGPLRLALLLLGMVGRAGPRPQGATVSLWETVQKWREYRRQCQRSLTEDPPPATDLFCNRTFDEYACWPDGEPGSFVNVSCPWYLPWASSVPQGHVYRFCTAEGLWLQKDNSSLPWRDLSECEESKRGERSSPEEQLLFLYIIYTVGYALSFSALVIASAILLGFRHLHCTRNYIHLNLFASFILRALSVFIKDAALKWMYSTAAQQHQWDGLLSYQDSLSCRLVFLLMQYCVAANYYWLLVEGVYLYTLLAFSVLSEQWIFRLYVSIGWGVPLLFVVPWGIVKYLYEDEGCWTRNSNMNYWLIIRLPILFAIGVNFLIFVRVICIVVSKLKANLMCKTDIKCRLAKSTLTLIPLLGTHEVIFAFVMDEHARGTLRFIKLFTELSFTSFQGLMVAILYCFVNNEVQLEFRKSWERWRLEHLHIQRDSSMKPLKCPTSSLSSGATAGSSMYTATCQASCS
# GLP1R inv ag = GLP-1 receptor (human) inverse agonism. P43220. HEK293 GLP-1R CRE-luciferase, luminescence, 24 h; GLP-1R form is constitutively active. Potency, µM (titrated, usually from 38.3 µM), hits mostly inhibitors. 1.6% of 410,000 active. AID 624417; also: nearly all actives have a fitted effect of over 55% in size
#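 qHTS in 1536-well format: reporter HEK293 cells expressing constitutive GLP-1R activity in DMEM + 10% Nu serum, 24 hr with compounds at 37 deg C, luminescence read after 12 min with detection reagent.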
# PTHR1 agonist = PTHR1 (human) receptor agonism; Q03431; HEK293 GP2 PTHR1 cells, GloSensor cAMP luminescence, 1 h; Potency, µM (doses to about 115 µM), usual class: activators; 0.075% of 410,000 active; also: nearly all actives have a fitted effect of over 55% in size
#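 HEK-293-derived GP2 cells expressing PTHR1 and a GloSensor cAMP reporter, 3,000/well, plated overnight, given luciferin plus IBMX (each 0.5 mM as added) for 1 h at 37 °C, then compound for 1 h at 37 °C. Luminescence was read after 15 min at room temperature.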
# HEK293 tox = cytotoxicity in counter-screen for GLP-1R inverse agonists; HEK293 cAMP-luciferase reporter cells, luminescence, 24 h; Potency, µM (top dose mostly 38.3 µM), usual class: inhibitors; 0.13% of 410,000 active;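 also: loss of luciferase light is scored as toxicity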
#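 A 23 nL compound transfer followed 12 hours of cell culture at 37 deg C; exposure then lasted 24 hr. Luciferase assay detection reagent was dispensed and plates read for luminescence after a 12 min room-temperature wait.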
# Hits are given with their value; n = inactive; u = inconclusive; x = not tested or not shown. Calls follow the shape of the dose curve; as a rule, active = well fitted curve in the direction sought with a large enough effect; inconclusive = small, poorly fitted or top-dose-only effect, or another doubt; inactive = no such curve, though single readings can be large; an effect the other way counts as inactive or inconclusive.
SMILES,GLP-1R agonist,GLP1R inv ag,PTHR1 agonist,HEK293 tox
CCC/C=C/c1ccc(CN2C(CC(C)C)C(=O)N(Cc3cn(CCC4OCCO4)nn3)CCS2(=O)=O)cc1 (stereo unspecified),n,u,n,n
Cc1cc(C)cc(NC(=O)NCc2noc3ccccc23)c1,x,n,n,n
CCN(CC)CCCNC(=O)CCC(=O)Nc1ccc2nc(N3CCC(C)CC3)cc(C)c2c1,n,7.1µM,n,n
CCCCOc1ccc(/C=N/NC(=O)c2csc(C)c2C)cc1,n,u,n,n
COc1ccc(Cn2c(NCC(C)C)nc3c2c(=O)n(C)c(=O)n3C)cc1,n,n,n,n
O=C(Cc1ccc(S(=O)(=O)N2CCCCC2)cc1)NCc1ccc(Cl)cc1,n,7.08µM,n,n
COc1ccccc1C1CN=NC12CCCc1ccccc1C2=O (stereo unspecified),n,7.1µM,n,n
CN1CCN(c2ccc(NC(=O)c3ccc4ccccc4c3)cc2)CC1,n,2µM,n,n
COc1ccc(CCn2c(=O)c3cccnc3n(CC(=O)Nc3c(C)cccc3C)c2=O)cc1OC,x,n,n,n
COC(=O)c1ccc(OCC2c3cc(OC)c(OC)cc3CCN2C(=O)Cc2ccccc2)cc1 (stereo unspecified),u,n,n,n
COc1cc(C)ccc1OCc1cc(C(=O)NC(c2ccccn2)C(F)(F)F)no1 (stereo unspecified),n,12.6µM,n,n
CCCCNC(=O)C(CC)Sc1nc2ccccc2c(=O)n1CCc1ccc(OC)c(OC)c1 (stereo unspecified),x,n,n,n
CC(C)(C)c1cc(C(=O)NC2CC2)n(Cc2ccc(F)cc2)n1,n,u,n,n
COc1cccc(C(=O)NC(=S)Nc2ccccc2N2CCCCC2)c1,n,5.6µM,n,n
Cc1cccnc1NCc1ccc(O)c2ncccc12,n,2.8µM,n,u
CCc1ccc(CN(Cc2ccco2)c2cnc(S(C)(=O)=O)nc2C(=O)Nc2ccc(C)c(Cl)c2)cc1,x,n,n,n
CCc1ccc([C@@H]2C[C@H]3CN(Cc4ccccc4OC)C(=O)[C@]34CCCN24)cc1,n,13µM,n,n
CCn1c(CNc2ccc(Cl)cc2)nnc1SCC(=O)NCc1ccccc1,n,u,n,n
CSc1cc(-c2ccccc2)n(C)c(=O)c1C#N,n,n,n,n
Cc1ccccc1S(=O)Cc1ccc(C(=O)N2CCN(c3cccc(C)c3C)CC2)o1 (stereo unspecified),x,1.1µM,n,n
CCCc1noc(-c2ccc(NCc3ccc(C)cc3)c([N+](=O)[O-])c2)n1,x,n,n,n
O=C(CSc1nc(=O)n(Cc2ccncc2)c2c1CCC2)Nc1cccc(F)c1,x,n,n,n
CC(C)C[C@H](NC(=O)c1[nH]cnc1C(=O)N[C@@H](C)c1ccccc1)C(=O)OCc1ccccc1,n,4.5µM,n,n
Clc1ccc(-c2noc(CSc3nnc(-c4ccncc4)n3-c3ccccc3)n2)cc1,n,u,n,n
COc1cccc(NC(=O)c2ccc3nc(Cc4ccccc4)oc3c2)c1,x,10µM,n,u
SMILES,GLP-1R agonist,GLP1R inv ag,PTHR1 agonist,HEK293 tox
CCOC(=O)C1CCN(S(=O)(=O)c2cc(-c3onc(C)c3C)ccc2C)CC1,x,u,n,n
CN(C)CCCN(Cc1ccccc1)C(=S)Nc1cccc(C(F)(F)F)c1,n,u,n,u
CC(C)Cn1c(-c2ccc(Br)cc2)c[nH]c1=S,n,10µM,n,u
O=C(O)CCc1nnc2cnc3ccccc3n12,n,n,n,n
Cc1ccccc1OCc1n(CC(=O)OC2CC(C)CCC2C(C)C)c2ccccc2[n+]1C (stereo unspecified),n,u,n,u
CCOC(=O)c1ccc(NC(=O)c2ccc3c(c2)c(C)c(C)n3Cc2ccc(F)cc2)cc1,x,n,n,n
Cc1ccc(-c2noc(-c3ccccc3NC(=O)C3CC(=O)N(c4ccccc4C)C3)n2)cc1 (stereo unspecified),x,n,u,n
O=C(Nc1ccc(C(=O)N2CCC(O)(c3ccc(Cl)c(C(F)(F)F)c3)CC2)cc1)c1ccc(Br)o1,n,10µM,n,n
O=C(N/N=C/c1ccccc1OC(=O)c1ccc2c(c1)OCO2)c1cccc(F)c1,n,10µM,n,u
CCN1CCCC1CNC(=O)c1cc(N)ccc1OC (stereo unspecified),n,n,n,n
COc1ccc(C[C@@H]2OC3(C=CC(=O)C=C3)O[C@H]2Cc2ccc(OC)cc2)cc1,n,u,n,4.5µM
COc1cc(/C=N/NC(N)=S)ccc1OC(=O)c1ccc(C)cc1,n,u,n,u
COc1cccc(C2CC(c3ccc(Br)cc3)=NN2C(=O)c2ccncc2)c1OC (stereo unspecified),n,10µM,n,n
CSCCC(N)C(=O)O (stereo unspecified),n,x,x,x
C/C1=C2N=C(/C=C3N=C(/C(C)=C4\[N-][C@@H]([C@H](CC(N)=O)[C@]4(C)CCC(=O)NC[C@@H](C)OP(=O)([O-])O[C@@H]4[C@@H](O)[C@H](n5cnc6cc(C)c(C)cc65)O[C@@H]4CO)[C@@]4(C)N=C1[C@H](CCC(N)=O)[C@@]4(C)CC(N)=O)[C@H](CCC(N)=O)C\3(C)C)[C@@H](CCC(N)=O)[C@@]/2(C)CC(N)=O.[CH3-].[Co+3],n,x,x,x
COC(=O)C1=C(C(=O)OC)[C@@H]2N(Cc3ccccc3)c3ccccc3[C@@]23C[C@@H](C(=O)OC)N(C(=O)c2cc(C)oc2C)C3=N1,n,11µM,n,n
Cc1ccc(O)c(CNc2cnc3ccccc3c2)c1,n,u,n,n
Cc1cccc(OCC(=O)N(Cc2ccc(N(C)C)cc2)Cc2ccco2)c1C,x,10µM,n,n
O=C(Cn1c2ncccc2c(=O)n1-c1ccccc1)NCc1ccccc1Cl,x,n,n,n
O=[N+]([O-])c1cc(-c2csc(NCCc3nc4cc(Cl)c(N5CCCCC5)cc4n3CCCO)n2)ccc1Cl,n,2.2µM,n,n
Cc1cccc(CSc2ncc(CO)n2Cc2ccc(F)cc2)c1,n,u,n,n
S=c1[nH]nc(C23CC4CC(CC(C4)C2)C3)n1Cc1ccco1,n,7.9µM,n,n
CCCC[C@H](CC(=O)c1ccccc1)[C@@H](OC(C)=O)C(=O)Oc1c(C(C)C)cccc1C(C)C,n,3.5µM,n,n
COc1cc(OC)cc(-c2c(-c3ccc(F)cc3)c3cc(Br)ccc3n2C)c1,n,7.9µM,n,n
Cc1ccc2[nH]c(C(=O)O)c(NC(=O)CN3CCN(c4cccc(C)c4C)CC3)c2c1,n,10µM,n,n
O=C(NCc1ccccc1)c1onc(CSc2ccccc2)c1C(=O)NCC1CC1,n,3.5µM,n,n
Cc1nnc(SCC(=O)Nc2nc(-c3ccccc3)cs2)n1N,n,n,n,n
